This passage reports outcome and AC50 results from PubChem BioAssay (EPA / NIEHS).

As usually defined, the AC50 is the midpoint of the concentration-response curve, whichever way the signal moves.

Inconclusive results are not listed. Calls of active or inactive are those of the source. Rule for the calls: active = hit-call score of the fitted dose curve at least 0.9, where 1 is the maximum; inconclusive = response in the unintended direction; inactive = score below 0.9.

Chain of human Protein Tyrosine Phosphatase Non-receptor Type 6 (PTPN6), PTPN6 (gene 5777) (P29350 whole entry, looked up): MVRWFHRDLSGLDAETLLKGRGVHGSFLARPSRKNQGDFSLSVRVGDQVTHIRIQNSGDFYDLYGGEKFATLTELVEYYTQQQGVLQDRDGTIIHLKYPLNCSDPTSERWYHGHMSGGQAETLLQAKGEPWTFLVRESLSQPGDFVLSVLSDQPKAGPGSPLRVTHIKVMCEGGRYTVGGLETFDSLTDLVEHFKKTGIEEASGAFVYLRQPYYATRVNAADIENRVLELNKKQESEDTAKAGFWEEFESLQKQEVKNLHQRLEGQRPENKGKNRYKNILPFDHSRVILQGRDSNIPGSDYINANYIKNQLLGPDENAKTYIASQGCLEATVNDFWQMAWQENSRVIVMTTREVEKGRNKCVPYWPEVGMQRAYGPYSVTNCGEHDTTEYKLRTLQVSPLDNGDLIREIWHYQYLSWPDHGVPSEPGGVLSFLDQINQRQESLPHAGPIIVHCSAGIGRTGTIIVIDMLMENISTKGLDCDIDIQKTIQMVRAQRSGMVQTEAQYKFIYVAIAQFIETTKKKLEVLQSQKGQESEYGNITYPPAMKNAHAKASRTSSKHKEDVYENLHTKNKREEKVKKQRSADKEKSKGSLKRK
Chain of human Protein Tyrosine Phosphatase Non-receptor Type 1 (PTPN1), PTPN1 (gene 5770) (P18031 whole entry, looked up): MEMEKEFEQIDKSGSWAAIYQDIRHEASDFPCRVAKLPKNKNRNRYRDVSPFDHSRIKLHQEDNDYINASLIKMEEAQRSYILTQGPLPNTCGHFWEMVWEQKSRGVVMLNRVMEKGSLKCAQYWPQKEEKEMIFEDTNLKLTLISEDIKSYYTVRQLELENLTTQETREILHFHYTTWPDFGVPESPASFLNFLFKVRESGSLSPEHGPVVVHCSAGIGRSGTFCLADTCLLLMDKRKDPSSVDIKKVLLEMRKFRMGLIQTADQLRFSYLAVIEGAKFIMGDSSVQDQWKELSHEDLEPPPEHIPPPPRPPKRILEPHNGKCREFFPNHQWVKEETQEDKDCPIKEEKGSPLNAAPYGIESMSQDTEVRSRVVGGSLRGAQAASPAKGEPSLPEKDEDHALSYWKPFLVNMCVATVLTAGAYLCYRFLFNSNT
Chain of human Protein Phosphatase, Mg2+/Mn2+ Dependent 1A (PPM1A), PPM1A (gene 5494) (P35813 whole entry, looked up): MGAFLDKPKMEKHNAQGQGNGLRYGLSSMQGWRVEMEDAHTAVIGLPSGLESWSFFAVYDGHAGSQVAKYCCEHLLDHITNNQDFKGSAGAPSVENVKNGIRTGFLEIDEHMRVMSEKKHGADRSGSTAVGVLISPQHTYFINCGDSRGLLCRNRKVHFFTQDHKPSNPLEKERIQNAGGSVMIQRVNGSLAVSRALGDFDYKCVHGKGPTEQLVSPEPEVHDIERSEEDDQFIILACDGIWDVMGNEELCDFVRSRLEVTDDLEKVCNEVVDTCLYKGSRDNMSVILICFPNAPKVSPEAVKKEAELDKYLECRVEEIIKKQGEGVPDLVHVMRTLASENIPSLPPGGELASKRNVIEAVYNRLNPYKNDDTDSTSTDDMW

One assay deals with cAMP-dependent protein kinase catalytic subunit alpha (Homo sapiens) (UniProt P17612). Kind of assay: NVS_ENZ_hPKA: NovaScreen (NVS) Enzymatic Assay for human Protein Kinase A (PKA) (AID 2283192). The essentials:
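Cell-free kinase activity read by fluorescence after mobility-shift separation of substrate and product, 1 h post-dosing. Single-concentration duplicate screen (25 uM) preceded singleton concentration series (top 50 uM); loss of signal versus DMSO.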
For `CC(=O)CC(c1ccccc1)c1c(O)c2ccccc2oc1=O` (stereo not drawn), the compound was called inactive. Same read-out and setting: in the case of `O=C(N[C@@H](c1ccccc1)[C@@H]1CCCCN1)c1cccc(C(F)(F)F)c1Cl` it was “inactive”. Still for that read-out and setting: the entry for `O=C(Oc1ccccc1)c1cccc(C(=O)Oc2ccccc2)c1` is “inactive”; for `CC(C)(C)c1ccccc1` it is “inactive”.

The target in another assay is human Phosphodiesterase 5 (PDE5), PDE5A (gene 8654) (UniProt O76074). Nature of the assay: NVS_ENZ_hPDE5: NovaScreen (NVS) Enzymatic Assay for human Phosphodiesterase 5 (PDE5) (AID 2283194). The procedure, abridged: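 Screening began in duplicate at 25 uM, with actives taken into concentration-response. Enzyme activity of recombinant PDE5 toward its substrate was measured at 1 h by fluorescence mobility-shift detection, relative to DMSO controls.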
Take `CS(=O)(=O)c1ccc([C@@H](C[C@H]2CCC(=O)C2)C(=O)Nc2cnccn2)cc1Cl`: the AC50 is 23.3 µM (active). In the case of `CC(N)=O`, the result was inactive. Consider `Oc1ccccc1O`, for which the result was inactive.

Regarding `CC(C)(O)c1ccc(CNC(=O)c2cccnc2Oc2ccc(F)cc2)cc1`, the result was inactive. On the same count and under the same terms, the entry for `CC1(C)C(=O)NC(=O)N1CO` is “inactive”.

For another assay, the target named is human Protein Phosphatase, Mg2+/Mn2+ Dependent 1A (PPM1A), PPM1A (gene 5494) (UniProt P35813). Nature of the assay: NVS_ENZ_hPPM1A: NovaScreen (NVS) Enzymatic Assay for human Protein Phosphatase, Mg2+/Mn2+ Dependent 1A (PPM1A) (AID 2283198). On the procedure:
NVS_ENZ_hPPM1A is a biochemical, single-readout assay that uses extracted gene-proteins in a cell-free assay. Measurements were taken 1 hour after chemical dosing in a 384-well plate.NVS_ENZ_hPPM1A is one of one assay component(s) measured or calculated from the NVS_ENZ_hPPM1A assay. It is designed to make measurements of enzyme activity, a form of enzyme reporter, as detected with fluorescence intensity signals by Fluorescence and electrophoretic mobility shift technology.Data from the assay component NVS_ENZ_hPPM1A was analyzed into 1 assay endpoint. This assay endpoint, NVS_ENZ_hPPM1A, was analyzed in the positive analysis fitting direction relative to DMSO as the negative control and baseline of activity. Using a type of enzyme reporter, loss-of-signal activity can be used to understand changes in the enzymatic activity as they relate to the gene PPM1A. Furthermore, this assay endpoint can be referred to as a primary readout, because this assay has produced multiple assay endpoints where this one serves a enzymatic activity function. To generalize the intended target to other relatable targets, this assay endpoint is annotated to the phosphatase intended target family, where the subfamily is serine/threonine phosphatase.
Binding assays used specific radioligands (tritiated, iodinated) with non-radioactive competitive displacement ligands in agonist or antagonist protocols (as indicated) and various reference compounds and inhibitors to titrate specific binding to receptors and transporters. Most enzyme assays (CYPs, kinases, phosphatases, proteases, HDACs) used recombinant protein and specific substrates (fluorescence mostly, some colorimetric and radioactive) and inhibitors, followed by a biochemical separation of substrate and product. All assays for the biochemical HTS were initially run in duplicate at a single concentration (10 uM for CYP450 assays and 25 uM for all others). Assay-chemical combinations meeting a pre-defined threshold (e.g., 30% inhibition and other criteria defined below) were then run in singleton concentration-response format with maximum concentration of 20 uM for CYPs and 50 uM for all others. Each assay was run with positive and negative controls, and concurrent controls on every plate. The follow-up (secondary) screen tested active chemical-pairs in concentration series, as well as a few additional assays not tested in the primary screen, some selected negative inactives, and several cases re-run in the concentration series for confirmatory purposes.
For `Cc1ccc(C(C)(C)C)c(O)c1`, the compound was classed as inactive. `CCCCCCCCCCCCCCCCO`: the outcome was inactive. The same measure, in the same setting: the entry for `CC(=O)OC1CC(C)OC(C)O1` (stereo not drawn) is “inactive”.

In a further assay the target is human Protein Tyrosine Phosphatase Non-receptor Type 1 (PTPN1), PTPN1 (gene 5770) (UniProt P18031). Nature of the assay: NVS_ENZ_hPTPN1: NovaScreen (NVS) Enzymatic Assay for human Protein Tyrosine Phosphatase Non-receptor Type 1 (PTPN1) (AID 2283201). The procedure, abridged:
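Chemicals were first tested in duplicate at 25 uM, and those passing threshold went on to singleton concentration series topping at 50 uM. Recombinant enzyme, specific substrate, product separated by mobility shift, fluorescence read at 1.33 h; activity loss relative to DMSO.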
In the case of `O=C(NS(=O)(=O)/C=C/c1cccs1)c1ccc(F)cc1Br`, the outcome was inactive.

On to `NCCOCCOCCN`, for which the compound was called inactive. Still for that read-out and setting: the entry for `CCCCC(CC)COP(=O)(OCC(CC)CCCC)OCC(CC)CCCC` (stereo not drawn) is “inactive”.

A further assay concerns the target human Protein Tyrosine Phosphatase Non-receptor Type 6 (PTPN6), PTPN6 (gene 5777) (UniProt P29350). Kind of assay: NVS_ENZ_hPTPN6: NovaScreen (NVS) Enzymatic Assay for human Protein Tyrosine Phosphatase Non-receptor Type 6 (PTPN6) (AID 2283210). The procedure, abridged: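 Recombinant human PTPN6 from SF9 cells, enzyme activity followed by fluorescence after mobility-shift separation of substrate and product at 1.33 h. Chemicals first tested at a single 25 uM in duplicate, then confirmed across concentration series; loss of signal relative to DMSO.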
As for `CCCCCCC(C=O)=Cc1ccccc1`, the call was inactive. Turning to `CC(COCC(C)OC(=O)c1ccccc1)OC(=O)c1ccccc1` (stereo not drawn), the result was inactive. Same read-out and setting: in the case of `COc1ccc(C(=O)Nc2nc3ccccc3c(NCc3ccccc3)c2C#N)cc1` it was “inactive”.
